# Screening data (PubChem)
# Shown are actives, neighbours in structure and some others; about 3.5% of the full set was active somewhere.
# UGM FP inh = M. tuberculosis UGM enzyme inhibitors, primary screen, biochemical, fluorescence polarization, single point; actives 0.06% (n = 320,000); AID 504406, 2011; purified UGM, fluorescence polarization probe displacement; inhibition, % at 10 µM; in the data active = inhibition above about 10%, passing the limit was not always enough
# FBA Mtb inh = Mtb FBA enzyme inhibitors, primary screen, biochemical, fluorescence, strain H37Rv. Fructose-bisphosphate aldolase (Mycobacterium tuberculosis (strain ATCC 25618 / H37Rv)), …. purified M. tuberculosis FBA, fluorescence read-out. inhibition, % at 1 µM. actives 2.3% (n = 360,000); in the data active = inhibition above about 27%
# Target sequence (P9WQA3 whole entry, looked up): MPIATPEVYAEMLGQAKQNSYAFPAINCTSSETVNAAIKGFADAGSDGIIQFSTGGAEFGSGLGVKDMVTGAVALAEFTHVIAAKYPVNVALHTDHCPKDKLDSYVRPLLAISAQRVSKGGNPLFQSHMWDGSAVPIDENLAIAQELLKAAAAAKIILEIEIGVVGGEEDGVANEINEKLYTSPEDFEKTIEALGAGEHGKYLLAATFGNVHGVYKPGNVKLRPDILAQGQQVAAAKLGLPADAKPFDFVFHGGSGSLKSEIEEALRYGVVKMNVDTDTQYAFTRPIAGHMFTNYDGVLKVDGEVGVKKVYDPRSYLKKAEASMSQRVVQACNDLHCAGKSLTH
# GDH-TPI inh = GDH-TPI coupling enzyme inhibitors, primary screen, artefact control for M. tuberculosis FBA inhibitor project, biochemical, absorbance, full deck; inhibition, % at 4.8 µM; actives 1.2% (n = 360,000); GDH-TPI coupled enzyme counterscreen, NADH absorbance; AID 588335, 2011; in the data active = inhibition above about 30%
# Rv3671c inh = Rv3671c serine protease inhibitors, primary screen, biochemical, fluorescence polarization, M. tuberculosis H37Rv; P9WHR9; inhibition, % at 5.96 µM; actives 0.048% (n = 320,000); in the data active = inhibition above about 38%;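 also: extracellular domain of Rv3671c used as enzyme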
# A number is an active result; i = inactive; nt = not tested or not shown; + = active, no number.
SMILES,UGM FP inh,FBA Mtb inh,GDH-TPI inh,Rv3671c inh
COc1ccc(C(=O)COc2ccc(F)cc2)c(O)c1,i,i,i,i
COc1ccc(C(=O)/C=C/c2ccc(O)cc2)c2c1CC(O)C(C)(C)O2 (stereo unspecified),nt,i,33,i
Nc1ccc2c(C(F)(F)F)cc(=O)oc2c1,i,63,i,i
COc1ccc(-c2nc3c(s2)CN(S(C)(=O)=O)CC3)cc1OC,i,127,i,nt
Cn1c(N)c(C(=O)COC(=O)c2ccc3c(c2)C(=O)N(c2ccc(Cl)cc2)C3=O)c(=O)n(C)c1=O,i,i,i,i
COc1ccc2nc3oc(C(=O)N4CCN(c5ccccc5F)CC4)cc3cc2c1,i,i,i,i
CC1CCCCN1N=Nc1nc2c([nH]1)c(=O)n(C)c(=O)n2C (stereo unspecified),nt,i,39,nt
Cc1cc(=O)oc2c(C)c(OC(C)C(=O)NCCCN3CCOCC3)ccc12 (stereo unspecified),i,i,i,i
CN(C)Cc1c(O)ccc2cc(-c3nc4ccccc4n3C)c(=O)oc12,i,+,i,i
COc1ccc(/C=N/N=C/c2ccc(OC)c(O)c2)cc1O,i,i,49.5,i
Cn1c(=O)c2cc(NC(=O)NCc3ccc(F)cc3)ccc2n1C,nt,162,i,nt
O=C(Nc1ccccc1C(=O)O)c1cc(S(=O)(=O)N2CCCCC2)c(Cl)cc1Cl,i,i,i,i
O=c1oc2cc(Oc3c([N+](=O)[O-])cc(C(F)(F)F)cc3[N+](=O)[O-])ccc2c2c1CCCC2,i,+,i,i
COc1ccc(-n2c(SC)nc3sc4c(c3c2=O)CCN(C)C4)cc1,nt,i,i,nt
CC(C)CNC(=O)C1(C)CCCN1C(=O)c1cccnc1Oc1ccccc1 (stereo unspecified),nt,i,i,nt
O=C(CNc1ccc(Br)cc1)c1ccc(Br)s1,i,i,i,i
CCN(CC(=O)N1CCCC1)S(=O)(=O)c1cc(C)ccc1OC,i,i,i,i
C[C@]12C(=O)N(c3ccc(Br)cc3)C(=O)N1[C@H]1c3ccccc3OC[C@@H]1[C@H]2c1ccccc1,i,i,i,i
CC(=O)N1c2ccccc2NC2=C(C(=O)CCC2)C1c1cccnc1 (stereo unspecified),i,i,i,i
C[C@H](CO)N1C[C@H](C)[C@@H](CN(C)Cc2cccc(F)c2)Oc2cc(-c3cccc(C#N)c3)ccc2S1(=O)=O,nt,i,i,nt
O=C(Nc1ccc(C(=O)O)cc1)/C(=C\C=C\c1ccccc1)NC(=O)c1cccc(Br)c1,i,i,42.1,i
CC(=O)Nc1nc2n(n1)C(c1ccc(F)cc1)C=C(c1ccccc1)N2 (stereo unspecified),i,i,i,i
CN(C(=O)NC(=O)C1=C(N2CCOCC2)/C(=C/c2ccccc2)CC1)S(C)(=O)=O,i,113.9,i,i
O=C(NN=Cc1ccc2c(c1)OCO2)NN=Cc1ccc2c(c1)OCO2,nt,i,37.5,nt
Cc1ccc(C2(C)NC(=O)N(CC(=O)Nc3ccc(-c4nc5ccc(C)cc5s4)cc3)C2=O)cc1 (stereo unspecified),i,i,i,i
SMILES,UGM FP inh,FBA Mtb inh,GDH-TPI inh,Rv3671c inh
CN(CC(=O)Nc1ccc(F)cc1)C(=O)CSc1nncs1,i,i,i,i
COc1ccc(S(=O)(=O)N2CCOC2CNC(=O)C(=O)NCCc2c[nH]c3ccccc23)cc1C (stereo unspecified),i,i,i,i
CCCC(C)Sc1nc2c([nH]1)c(=S)n(C)c(=O)n2C (stereo unspecified),nt,i,35,nt
C(=N\n1cnnc1)/c1cccn1-c1ccccc1,i,i,32.0,i
COc1cc(-c2nc3ccccc3s2)ccc1O,i,150,i,i
COc1cccc(CNC(=O)C2CCCN(S(=O)(=O)c3c(C)noc3/C=C/N(C)C)C2)c1 (stereo unspecified),i,i,34,i
COc1ccc(CCNC(=O)c2cc3c(=O)n4ccccc4nc3n(C3CCCCC3)c2=N)cc1OC,i,i,i,i
COc1ccc(O)c(C(=O)CC(=O)c2cccnc2)c1,nt,114.9,i,nt
N#C/C(=C1/CCCCCN1)c1nc2ccccc2[nH]1,i,i,38.5,i
CCC(=O)NC(=S)Nc1ccc(-c2nc3ccc(C)cc3s2)cc1,i,i,i,i
CCOc1ccccc1Nc1cc2n(c(=O)n1)CCc1cc(OC)c(OC)cc1-2,i,i,34.0,i
CC(=O)Nc1ccc(C=NNc2ccc(S(=O)(=O)Nc3ccccc3C(=O)O)cc2[N+](=O)[O-])cc1,i,i,48,i
CN(CCc1ccccc1)C(=O)c1ccc(NC(=O)Cc2ccc(NC(=O)C3CCCN(S(=O)(=O)c4cccc([N+](=O)[O-])c4)C3)cc2)cc1 (stereo unspecified),nt,i,i,nt
CCCn1c(=N)c(C(=O)NCC2CCCO2)cc2c(=O)n3cccc(C)c3nc21 (stereo unspecified),i,+,i,i
N#Cc1c(N)c(C#N)c(-c2ccc(O)cc2)c2c1CCCC2,i,i,i,i
O=C(O)c1ccccc1C(=O)OCCCCOC(=O)c1ccccc1C(=O)O,11,i,i,i
O=C(O)c1c(-c2ccccc2)oc2ccc(O)cc12,i,i,i,i
CC1(c2ccccc2Br)NC(=O)N(CC(=O)NC2CCCCC2)C1=O (stereo unspecified),i,i,i,i
C/C(=N\NC(=O)c1ccccc1C)c1cccc([N+](=O)[O-])c1,i,i,i,i
CN1CC=C2C(C#N)=C(N)C(C#N)(C#N)C(CCc3ccccc3)C2C1 (stereo unspecified),i,39,i,i
C/C(=N\N=C(/N)SC1CC(=O)N(c2cccc(Cl)c2)C1=O)c1cccs1 (stereo unspecified),i,i,40.0,i
C=CCCC(=O)N1C[C@H]2CON(C)[C@H]2C[C@H]1c1cccc(N2CCOCC2)c1,nt,i,i,nt
COc1cc(NC(=O)[C@@H]2O[C@H](CO)[C@@H](O)[C@H]2O)cc(OC)c1OC,nt,i,i,nt
NC1CCN(c2c(F)cc3c(=O)c(C(=O)O)cn(C4CC4)c3c2Cl)C1 (stereo unspecified),i,i,33.8,i
COC(=O)/C(=C(O)\C=C\c1ccccc1[N+](=O)[O-])c1nc2ccccc2[nH]1,i,i,i,i
SMILES,UGM FP inh,FBA Mtb inh,GDH-TPI inh,Rv3671c inh
CCOc1ccc(CNC(=S)N/N=C/c2ccc(OC)c(OC)c2)cc1,nt,i,42,i
O=C(NCc1ccccc1)c1cc(C2CCCCN2C(=O)c2ccc(Cl)cc2)on1 (stereo unspecified),nt,i,i,nt
CCCOC(=O)c1ccc(-c2ccc(C=O)o2)cc1,nt,i,36,i
Cc1ccc(Cn2c(=N)c(C(=O)NCC3CCCO3)cc3c(=O)n4ccccc4nc32)cc1 (stereo unspecified),i,162,i,i
CN1CCN(C(=O)c2ccc3ccccc3c2)CC1,i,i,i,i
COc1ccc(-c2[nH]c(-c3ccc(C(=O)O)cc3)nc2-c2ccccc2)cc1,i,+,i,i
COc1ccc(/C=C2\C(=N)N3N=C(CC(=O)N4CCOCC4)SC3=NC2=O)cc1,i,i,i,i
CC(C)(C)C(=O)CSc1ccc(S(=O)(=O)N2CCN(Cc3ccccc3)CC2)cn1,i,i,i,i
